Bioassay records (PubChem BioAssay)
An excerpt weighted towards active compounds, which were near 2.2% of everything screened.
ADAM10 inh: ADAM10 inhibition, QFRET primary screen; recombinant ADAM10, EDANS/DABCYL FRET peptide cleavage, 3 h; inhibition, % at 7 µM; actives 0.62% (n = 370,000); AID 720582;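 active means inhibition above a per-campaign cutoff equal to the mean of compounds falling between control-based bounds plus 3 SD, cut at about 20% in these data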;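 further: 0% = DMSO wells while the 100% control is not disclosed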
GC-A act: GC-A (human) enzyme activation; P16066; actives 0.14% (n = 370,000); AID 1671463; HEK293 GC-A cells, cGMP TR-FRET, EC30 ANP; 0% at EC30 ANP, 100% saturating ANP; activation, % at 10 µM; in the data active means activation above about 40%
ADAM17 inh: inhibitors of human ADAM17. recombinant ADAM17, EDANS/DABCYL FRET peptide cleavage. inhibition, % at 6.95 µM. actives 0.83% (n = 370,000);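 active means inhibition above the mean of compounds lying between control limits plus 3 SD, set per campaign, cut at about 8.5% in these data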;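 further: 0% = DMSO-only wells as the low control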
GC-B act: GC-B (human) receptor activation. actives 0.11% (n = 370,000). P20594. HEK293-GC-B cells, CNP EC30, cGMP TR-FRET; 0% at EC30 CNP, 100% saturating CNP. AID 1920062. activation, % at 10 µM;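 active means activation at 10 µM reaching about 35% in either raw or pattern-adjusted values, limit read from the data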
Target sequence (P20594 whole entry, looked up): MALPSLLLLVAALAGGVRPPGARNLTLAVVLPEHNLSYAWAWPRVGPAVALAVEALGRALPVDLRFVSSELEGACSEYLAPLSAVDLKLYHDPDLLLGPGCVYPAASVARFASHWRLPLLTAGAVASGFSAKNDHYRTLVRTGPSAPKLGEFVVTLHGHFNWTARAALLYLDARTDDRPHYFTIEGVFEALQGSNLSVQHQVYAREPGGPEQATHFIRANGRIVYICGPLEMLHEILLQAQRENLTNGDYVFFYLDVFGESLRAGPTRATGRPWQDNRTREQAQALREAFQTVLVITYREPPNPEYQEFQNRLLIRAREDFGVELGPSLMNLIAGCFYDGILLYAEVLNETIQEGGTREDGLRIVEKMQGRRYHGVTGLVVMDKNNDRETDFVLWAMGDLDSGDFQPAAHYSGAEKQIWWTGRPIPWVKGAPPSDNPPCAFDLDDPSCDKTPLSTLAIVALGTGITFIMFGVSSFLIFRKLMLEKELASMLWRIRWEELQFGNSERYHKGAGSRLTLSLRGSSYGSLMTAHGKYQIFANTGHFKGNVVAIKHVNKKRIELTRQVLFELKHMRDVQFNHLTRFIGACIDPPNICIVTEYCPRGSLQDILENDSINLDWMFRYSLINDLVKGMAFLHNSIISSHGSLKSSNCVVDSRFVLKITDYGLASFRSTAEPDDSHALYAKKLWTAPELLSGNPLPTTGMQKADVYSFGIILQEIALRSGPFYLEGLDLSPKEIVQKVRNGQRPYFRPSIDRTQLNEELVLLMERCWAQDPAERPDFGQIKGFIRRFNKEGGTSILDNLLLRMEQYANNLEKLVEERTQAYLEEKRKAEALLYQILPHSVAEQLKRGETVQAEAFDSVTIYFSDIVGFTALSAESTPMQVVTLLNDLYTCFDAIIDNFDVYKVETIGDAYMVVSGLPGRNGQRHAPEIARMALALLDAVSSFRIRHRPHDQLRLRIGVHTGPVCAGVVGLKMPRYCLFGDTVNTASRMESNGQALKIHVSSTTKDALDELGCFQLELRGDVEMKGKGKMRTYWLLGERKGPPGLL
KLK7 zymogen act: activators of human kallikrein-7 zymogen; P49862; purified proKLK7, EDANS-DABCYL substrate fluorescence; 100% is mature enzyme control, 0% vehicle; activation, % at 7 µM; actives 0.9% (n = 370,000); AID 652039;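 active means activation above the mean of all tested compounds plus 3 SD, computed per campaign excluding outliers beyond control limits, cut at about 13% in these data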
KLK7 act conf: proKLK7 activation, confirmation. actives 68% (n = 3,200). shares compounds with KLK7 zymogen act. purified proKLK7, EDANS-DABCYL substrate fluorescence; scaled: vehicle 0, mature enzyme 100. activation, % at 7 µM;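 active means activation, as change over the incubation, above the mean of all tested compounds plus 3 SD, cut at about 13% in these data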
EDANS interfere: counter-screen for kallikrein-7 activators: EDANS-DABCYL optical interference | activation, % at 7 µM | AID 686952 | actives 80% (n = 3,200) | shares compounds with KLK7 zymogen act | EDANS-DABCYL substrate fluorescence interference, no enzyme, 4 h; solvent 0%, active enzyme control 100%;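 active means activation above the all-compound mean plus 3 SD, ignoring values outside control-based bounds, cut at about 4.8% in these data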;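 further: value is the 4 h activation minus the activation read at time zero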
K7 EDANS ctr: counter-screen for kallikrein-7 activators: EDANS-DABCYL interference, dose response | shares compounds with KLK7 zymogen act | EDANS-DABCYL peptide fluorescence interference, no enzyme | EC50, µM | actives 20% (n = 250) | AID 720493;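 active means compounds that raise the fluorescence signal in this interference counterscreen, with EC50 at or below 10 µM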;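 further: intact quenched peptide substrate alone read at 355 nm excitation and 520 nm emission; signal is fluorescence gain from T0 to T4 after four hours at room temperature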
* marks the source's active call; other numbers are inactive results.

Nc1cccc2c1C(=O)N(C(=O)c1cccc(S(=O)(=O)N3CCCCCC3)c1)C2=O was read as ADAM10 inh -290, GC-A act 1, ADAM17 inh -85, GC-B act -3, KLK7 zymogen act 19*, KLK7 act conf 258* and EDANS interfere 269*.
COC(=O)COc1cc(OCC(=O)OC)c2c(C)c(Cl)c(=O)oc2c1 was read as ADAM10 inh inactive, GC-A act 5, ADAM17 inh -339, GC-B act -2, KLK7 zymogen act 192*, KLK7 act conf 304* and EDANS interfere 277*.
Cc1c(O)c(CN2CCCC2)cc2c3c(c(=O)oc12)CCC3 was read as ADAM10 inh inactive, GC-A act 3, ADAM17 inh inactive, GC-B act -2, KLK7 zymogen act 70*, KLK7 act conf 67* and EDANS interfere 65*.
Screening CC(=O)c1c(C)nc2ccc(Br)cc2c1-c1ccccc1 returned ADAM10 inh 8, GC-A act -18, ADAM17 inh 1, GC-B act -9 and KLK7 zymogen act 0.
O=c1c(-c2ccc(Cl)cc2)coc2c(CN3CCCCC3)c(O)ccc12 was read as ADAM10 inh inactive, GC-A act 8, ADAM17 inh -178, GC-B act 6, KLK7 zymogen act 14*, KLK7 act conf 22* and EDANS interfere 27*.
COc1cc2ccc(=O)oc2cc1O was read as ADAM10 inh inactive, GC-A act 9, ADAM17 inh inactive, GC-B act -9, KLK7 zymogen act 95*, KLK7 act conf 77* and EDANS interfere 83*.
`C[C@H](O)[C@@H]1CN2CCc3c([nH]c4c(-c5ccccc5)cccc34)[C@@H]2C[C@@H]1N(C)C(=S)Nc1ccc(C#N)cc1` gave ADAM10 inh -36, GC-A act -2, ADAM17 inh -8, GC-B act -9 and KLK7 zymogen act 1.
`COC(=O)COc1cc(C)cc2oc(=O)c(CC(=O)OC)c(C)c12` gave ADAM10 inh inactive, GC-A act 19, ADAM17 inh -180, GC-B act 7, KLK7 zymogen act 74*, KLK7 act conf 97* and EDANS interfere 99*.
For O=C(C=Cc1ccco1)c1cc(Cl)ccc1O the results were ADAM10 inh -22, GC-A act -2, ADAM17 inh -7, GC-B act -1, KLK7 zymogen act 35*, KLK7 act conf 0 and EDANS interfere 1.
Screening Cc1nc2ccccc2c(=O)n1CCCN1CCOCC1 returned ADAM10 inh 3, GC-A act 1, ADAM17 inh -1, GC-B act 3 and KLK7 zymogen act 0.
`COCCn1c(N)c(S(=O)(=O)c2cccs2)c2nc3ccccc3nc21` gave ADAM10 inh inactive, GC-A act -12, ADAM17 inh inactive, GC-B act -12, KLK7 zymogen act 56*, KLK7 act conf 24* and EDANS interfere 26*.
CCCC(=O)N1CCC[C@]2(CC[C@@H](CCC(C)=O)O2)C1 was read as ADAM10 inh -7, GC-A act 5, ADAM17 inh -3, GC-B act -2 and KLK7 zymogen act 0.
Screening O=C(CN1C(=O)C2(OCCCO2)c2ccccc21)NCc1ccc2ccccc2c1 returned ADAM10 inh 2, GC-A act -3, ADAM17 inh 1, GC-B act 0 and KLK7 zymogen act 1.
`O=C(COC(=O)CCc1c[nH]c2ccccc12)Nc1ccccc1` gave ADAM10 inh -10, GC-A act 2, ADAM17 inh 3, GC-B act -7 and KLK7 zymogen act 0.
CCCc1cc(NCCCO)n2c(nc3ccccc32)c1C#N was read as ADAM10 inh inactive, GC-A act 3, ADAM17 inh inactive, GC-B act 4, KLK7 zymogen act 17*, KLK7 act conf -11 and EDANS interfere -11.
Screening CC(=O)c1ccc(-c2ccc(C(=O)N(C)Cc3nc4ccccc4c(=O)[nH]3)o2)cc1 returned ADAM10 inh inactive, GC-A act 0, ADAM17 inh -440, GC-B act 1, KLK7 zymogen act 26*, KLK7 act conf -2 and EDANS interfere -12.
COc1ccccc1NS(=O)(=O)c1cc(NC(=O)c2ccccc2C)ccc1N1CCOCC1 was read as ADAM10 inh 18, GC-A act -3, ADAM17 inh 1, GC-B act -1 and KLK7 zymogen act 0.
COc1ccc(CNC(=O)C[C@H]2C[C@H](C(=O)N(C(C)C)C(C)C)[C@@]3(C)c4[nH]c5cc(-c6ccco6)ccc5c4CCN3C2=O)cc1OC was read as ADAM10 inh -296, GC-A act -6, ADAM17 inh -83, GC-B act -2, KLK7 zymogen act 13*, KLK7 act conf 12 and EDANS interfere 10*.
OCc1ccc(-c2cccc3nccn23)cc1 was read as ADAM10 inh inactive, GC-A act 5, ADAM17 inh -454, GC-B act -4, KLK7 zymogen act 16*, KLK7 act conf 15* and EDANS interfere 14*.
CN(C(=O)c1ccc(NC(=O)Cc2cccc(NC(=O)C3CCCN(C(=O)C4CCC4)C3)c2)cc1)C1CC1 (configuration not stated) was read as ADAM10 inh -3, GC-A act 6, ADAM17 inh -1, GC-B act 5 and KLK7 zymogen act 1.
For COc1cccc(Cn2cnc3c(NS(=O)(=O)c4ccc(Cl)cc4Cl)c(C)c(C)cc32)c1 the results were ADAM10 inh 12, GC-A act 4, ADAM17 inh 1, GC-B act 8 and KLK7 zymogen act 1.
`CCOC(=O)N1CCN(S(=O)(=O)c2ccc(C(=O)Nc3sc4c(c3C#N)CC(C)(C)NC4(C)C)cc2)CC1` gave ADAM10 inh -5, GC-A act 1, ADAM17 inh 1, GC-B act 0, KLK7 zymogen act 109*, KLK7 act conf 53* and EDANS interfere 51*.
